Results filed as inconclusive are left out. Calls of active or inactive are those of the source. The call rests on the fitted dose curve; in most records, active means well fitted cell-killing curve with a large enough effect; inconclusive means small, poorly fitted or top-dose-only effect, or effect the other way; inactive means flat fitted curve, though single readings scatter.
Key:
Assay in all cases: Primary qHTS to identify gynecologic anti-cancer compounds using libraries of approved drugs and bioactive compounds (AID 1345084); further: nearly all actives have a fitted effect of over 55% in size
[1] = tested on: C33A; details: Gynecologic cancer cell panel viability, ATPlite luminescence, 48 h; series mostly up to 57.5 µM
Outline: (§1)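 In this quantitative HTS, cell killing is estimated from loss of ATP-dependent luciferase light. Cells see five compound concentrations over a 48 h exposure.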

[2] = tested on: CASKI; details: Gynecologic cancer cell panel viability, ATPlite luminescence, 48 h; series mostly up to 57.5 µM
Outline: as §1

[3] = tested on: Es-2; details: Gynecologic cancer cell panel viability, ATPlite luminescence, 48 h; series mostly up to 57.5 µM
Outline: as §1

[4] = tested on: HeLa; details: Gynecologic cancer cell panel viability, ATPlite luminescence, 48 h; series mostly up to 57.5 µM
Outline: as §1

[5] = tested on: Hek293T; details: Gynecologic cancer cell panel viability, ATPlite luminescence, 48 h, control line for the selectivity index; series mostly up to 57.5 µM
Outline: as §1

[6] = tested on: JEG-3; details: Gynecologic cancer cell panel viability, ATPlite luminescence, 48 h; series mostly up to 57.5 µM
Outline: as §1

[7] = tested on: OV90; details: Gynecologic cancer cell panel viability, ATPlite luminescence, 48 h; series mostly up to 57.5 µM
Outline: as §1

[8] = tested on: PA-1; details: Gynecologic cancer cell panel viability, ATPlite luminescence, 48 h; series mostly up to 57.5 µM
Outline: as §1

[9] = tested on: SKOV3; details: Gynecologic cancer cell panel viability, ATPlite luminescence, 48 h; series mostly up to 57.5 µM
Outline: as §1

[10] = tested on: Tov-21-G; details: Gynecologic cancer cell panel viability, ATPlite luminescence, 48 h; series mostly up to 57.5 µM
Outline: as §1

[11] = tested on: Tov112D; details: Gynecologic cancer cell panel viability, ATPlite luminescence, 48 h; series mostly up to 57.5 µM
Outline: as §1

[12] = tested on: CAOV3; details: Gynecologic cancer cell panel viability, ATPlite luminescence, 48 h; series mostly up to 57.5 µM
Outline: as §1
On the % scale 0 is the no-effect control and ±100 the full control effect; potency means the concentration at half of the fitted maximal effect.

C[C@]12C[C@@H](O)[C@@H]3C[C@@]1(O[C@@H]1O[C@H](CO)[C@@H](O)[C@H](O)[C@H]1O)[C@]3(COC(=O)c1ccccc1)C(=O)O2
inactive: Potency [1] | Potency [2] | Potency [3] | Potency [4] | Potency [5] | Potency [6] | Potency [7] | Potency [8] | Potency [9] | Potency [10] | Potency [11]

COc1cc2nc(N3CCC(N4CCCCC4)CC3)nc(NC3CCCCCC3)c2cc1OC
active: Potency [1] 25.1 µM | Potency [12] 7.08 µM | Potency [7] 22.4 µM | Potency [9] 22.4 µM

Cc1ccc(S(=O)(=O)c2ccc([N+](=O)[O-])o2)cc1
active: Potency [1] 11.2 µM | Potency [12] 11.2 µM | Potency [3] 8.91 µM | Potency [5] 8.91 µM | Potency [8] 14.1 µM | Potency [9] 25.1 µM | Potency [10] 7.94 µM

Cc1nc(NC(=O)N2CCCC2C(N)=O)sc1-c1csc(C(C)(C)C)n1 (stereo unspecified)
inactive: Potency [1] | Potency [12] | Potency [3] | Potency [5] | Potency [6] | Potency [7] | Potency [10] | Potency [11]
active: Potency [9] 3.16 µM

CC(=O)c1ccc(O[C@@H]2O[C@H](CO)[C@@H](O)[C@H](O)[C@H]2O)cc1
inactive: Potency [1] | Potency [2] | Potency [3] | Potency [4] | Potency [5] | Potency [6] | Potency [7] | Potency [8] | Potency [9] | Potency [10] | Potency [11]

C[C@@H]1O[C@@H](O[C@H]2[C@H](O)[C@@H](O)[C@H](OC[C@H]3O[C@@H](OC(=O)[C@]45CCC(C)(C)C[C@H]4C4=CCC6[C@@]7(C)CC[C@H](O[C@@H]8OC[C@H](O)[C@H](O[C@@H]9O[C@H](CO)[C@@H](O)[C@H](O)[C@H]9O)[C@H]8O)[C@@](C)(CO)C7CC[C@@]6(C)[C@]4(C)CC5)[C@H](O)[C@@H](O)[C@@H]3O)O[C@@H]2CO)[C@H](O)[C@H](O)[C@H]1O (stereo partly specified)
inactive: activity change, negative = cytotoxicity [1] 0.512% [at 6.55 µM] | activity change, negative = cytotoxicity [2] -0.125% [at 6.55 µM] | activity change, negative = cytotoxicity [3] -1.94% [at 6.55 µM] | activity change, negative = cytotoxicity [4] 8.6% [at 6.55 µM] | activity change, negative = cytotoxicity [5] -5.57% [at 6.55 µM] | activity change, negative = cytotoxicity [6] 16.9% [at 6.55 µM] | activity change, negative = cytotoxicity [7] 13.6% [at 6.55 µM] | activity change, negative = cytotoxicity [8] 8.25% [at 6.55 µM] | activity change, negative = cytotoxicity [9] 11.5% [at 6.55 µM] | activity change, negative = cytotoxicity [10] 8.55% [at 6.55 µM] | activity change, negative = cytotoxicity [11] -0.716% [at 6.55 µM]

C/C1=C\CCC2=C[C@@H](OC2=O)c2c(C)coc2C1
inactive: Potency [1] | Potency [2] | Potency [3] | Potency [4] | Potency [5] | Potency [6] | Potency [7] | Potency [8] | Potency [9] | Potency [10] | Potency [11]

COc1ccc(C(=O)C2CCN(CC(=O)N(Cc3nc4c(c(=O)[nH]3)COCC4)CC3CC3)CC2)cc1
inactive: Potency [1] | Potency [2] | Potency [3] | Potency [4] | Potency [5] | Potency [6] | Potency [7] | Potency [8] | Potency [9] | Potency [10] | Potency [11]

C[C@]1(CO)CCC[C@]2(C)C3=C(CCC12)COC3 (stereo partly specified)
inactive: Potency [1] | Potency [2] | Potency [3] | Potency [4] | Potency [5] | Potency [6] | Potency [7] | Potency [8] | Potency [9] | Potency [10] | Potency [11]

COc1cc(/C=C/C=O)cc(OC)c1O[C@@H]1O[C@H](CO)[C@@H](O)[C@H](O)[C@H]1O
inactive: Potency [1] | Potency [2] | Potency [3] | Potency [4] | Potency [5] | Potency [6] | Potency [7] | Potency [8] | Potency [9] | Potency [10] | Potency [11]

CC(=O)c1c(O)cc(O[C@@H]2O[C@H](CO)[C@@H](O)[C@H](O)[C@H]2O)cc1O
inactive: Potency [1] | Potency [2] | Potency [3] | Potency [4] | Potency [5] | Potency [6] | Potency [7] | Potency [8] | Potency [9] | Potency [10] | Potency [11]

CC/C=C\C/C=C\C/C=C\CCCCCCCC(=O)OCC(O)COC1OC(CO)C(O)C(O)C1O (stereo unspecified)
inactive: Potency [1] | Potency [2] | Potency [3] | Potency [4] | Potency [5] | Potency [6] | Potency [7] | Potency [8] | Potency [9] | Potency [10] | Potency [11]

O=C1CCC(=O)N(O)CCCCCNC(=O)CCC(=O)N(O)CCOCCNC(=O)CCC(=O)N(O)CCCCCN1
inactive: Potency [1] | Potency [2] | Potency [3] | Potency [4] | Potency [5] | Potency [6] | Potency [7] | Potency [8] | Potency [9] | Potency [10] | Potency [11]

CC1=C(COC2OC(CO)C(O)C(O)C2O)C(C(CO)C(=O)O)CC1 (stereo unspecified)
inactive: Potency [1] | Potency [2] | Potency [3] | Potency [4] | Potency [5] | Potency [6] | Potency [7] | Potency [8] | Potency [9] | Potency [10] | Potency [11]

Reference: PubChem BioAssay (NCATS)
